In the library only some 19% were active in any assay of this set; here they are far more common.
Shiga inhibitor = A qHTS for Small Molecule Inhibitors of Shiga Toxin; Vero cells, Shiga toxin protein synthesis inhibition reporter; inhibition, % at 38.7 µM; actives 9.2% (n = 290,000); AID 2315, 2010; in the data active = inhibition mostly above about 28%, no sharp cut-off; inactive = mostly below about 43%; also: 0% is about no effect
Pf growth 96h = Primary qHTS for delayed death inhibitors of the malarial parasite plastid, 96 hour incubation; P. falciparum luciferase reporter growth, 96 h; Potency, µM (titrated, usually from 28.7 µM), without a hit: top-dose activity change, negative = inhibition, usual class: inhibitors; actives 6.9% (n = 320,000); also: potency is read from the fitted curve at half-maximal effect; % is scaled to controls: 0 for no effect and ±100 for the full control effect
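Luminescence readout: decreased luciferase signal marks inhibited growth of reporter-expressing P. falciparum in infected red cells (2% hematocrit, 0.05% parasitemia final), exposed to compound two generations (96 h, 37 C, 5% CO2).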
Cycloheximide cs = Cycloheximide Counterscreen for Small Molecule Inhibitors of Shiga Toxin | cell reporter, cycloheximide protein synthesis inhibition counterscreen | max response, % | actives 12% (n = 300,000); in the data active = max response mostly above about 13%, no sharp cut-off; inactive = mostly below about 14%; also: read at 38.3 µM for the half of the compounds with a filed dose; 0% is about no effect
Pf growth 48h = Primary qHTS for delayed death inhibitors of the malarial parasite plastid, 48 hour incubation; Potency, µM (titrated, usually from 28.7 µM), without a hit: at the highest dose activity change, negative = inhibition, usual class: inhibitors; P. falciparum luciferase growth in erythrocytes, 48 h; actives 5.9% (n = 310,000); also: potency is read from the fitted curve at half-maximal effect; % is scaled to controls: 0 for no effect and ±100 for the full control effect
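Erythrocytes infected with P. falciparum carrying an integrated firefly luciferase reporter (2% hematocrit, 0.1% parasitemia final) were exposed to compounds in RPMI 1640 with 0.5% Albumax at 37 C, 5% CO2. Growth inhibition was scored as reduced luminescence.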
SARS PLpro yeast = qHTS of Yeast-based Assay for SARS-CoV PLP | S. cerevisiae expressing SARS-CoV PLpro, growth rescue | Potency, µM (series often up to 32.9 µM), for inactives: at the top dose activity, positive = growth rescue, most hits filed as activators | actives 0.19% (n = 330,000); calls by dose curve; also: potency is read from the fitted curve at half-maximal effect; 0% is about no effect; nearly all actives have a fitted effect of over 55% in size
AMA1 RON2 block = qHTS for Inhibitors of AMA1-RON; Towards Development of Antimalarial Drug Lead: Primary Screen; actives 0.2% (n = 360,000); AlphaScreen AMA1-biotinylated RON2 peptide binding; Plasmodium falciparum AMA1 (3D7) - RON2 peptide interaction; Potency, µM (doses to about 58.2 µM), without a hit: at the highest dose activity change, negative = inhibition, hits mostly inhibitors;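 also: potency is read from the fitted curve at half-maximal effect; 0% = vehicle wells and -100% = peptide control; nearly all actives have a fitted effect of over 45% in size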
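AMA1 (3D7) with his tag at 25 nM final met compounds first, then biotinylated RON2 peptide at 25 nM; detection used donor plus acceptor beads, 10 µg/mL apiece, read by AlphaScreen after 30 min at room temperature.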
* = called active by the depositor; i = inactive; ? = inconclusive; . = not tested or not shown; + = active, no number; [ ] = dose if it differs, or a comment. Unless noted, calls follow the shape of the dose curve; as a rule, active = well fitted curve in the direction sought with a large enough effect; inconclusive = small, poorly fitted or top-dose-only effect, or another doubt; inactive = no such curve, though single readings can be large; an effect the other way counts as inactive or inconclusive.

SMILES	Shiga inhibitor	Pf growth 96h	Cycloheximide cs	Pf growth 48h	SARS PLpro yeast	AMA1 RON2 block
Cn1cc([C@@H]2C[C@H]3CN(Cc4cccc(Cl)c4)C(=O)[C@]34CCCN24)c(-c2ccccc2)n1	-13	2.9µM*	1	40%	-2%	7%
COc1ccc2oc(C(=O)NN3C(C)CCCC3C)c(C)c2c1 (stereo unspecified)	-18	0%	-2	10%	-1%	-2%
O=C(Cn1nc(C(=O)O)c2ccccc2c1=O)Nc1ccc2c(c1)C(=O)c1ccccc1C2=O	44	132%	24*	74%	0%	.
CCCNC(=O)Cn1cnc([N+](=O)[O-])n1	-15	33%	-4	0%	-22%	-21%
Cc1ccc(-c2nc(Nc3cccc(O)c3)c3ccccc3n2)cc1	33	?	2	8%[0.00184 µM]	-6%	-12%
CCOc1ccc(CNC(=O)CCCOc2cc(=O)n(C)c3ccccc23)cc1	-8	.	-3	.	8%	0%
O=S(=O)(Nc1cccc2cccnc12)c1ccc(S(=O)(=O)N2CCCC2)cc1	-14	?	-1	10µM*	10%	97%
O=C(Nc1nc2c(s1)CCCC2)C1CCCN1C(=O)c1cccs1 (stereo unspecified)	17	-18%	1	15%	3%	-2%
C=C(C)COc1ccc(-c2n[nH]c(C)c2Oc2ccccc2OC)c(O)c1	15	4.7µM*	-1	5.2µM*	-28%	-10%
O=C(Nc1ccccc1N1CCN(C(=O)c2ccc(Cl)cc2)CC1)c1cccc(F)c1	-3	14%	1	?	-10%	-10%
O=C(COc1ccc(C(=O)c2ccccc2)cc1)NC1CCCCCC1	-6	?	-2	?	-1%	-2%
Cc1cc(S(=O)(=O)N2CCN=C2c2ccccc2)c(Cl)cc1Cl	-12	?	-3	-12%	1%	0%
CCCOc1ccc(-c2nc(C#N)c(N3CCC(C(N)=O)CC3)o2)cc1	15	10µM*	-4	-2%	1%	-7%
Cc1ccc2cc3cc(C(=O)NCc4ccc5c(c4)OCO5)oc3nc2c1	-5	3.7µM*	-3	0%	1%	-6%
COc1cccc(C(=O)NCCS(=O)(=O)NCCCc2ccccc2)c1	.	42%	.	18%	1%	3%
Cc1cc(N/N=C/c2ccc(F)cc2)nc(-n2nc(C)cc2C)n1	13	1µM*	11	0.33µM*	2%	62%
O=C(NCC1(c2ccccc2)CCCC1)C1(c2ccccc2)CCCC1	2	2.6µM*	-2	?	-70%	28%
OCCCCNCc1cc(Br)ccc1OCc1ccccc1	14	-6%	-4	-43%[1.15 µM]	1%	-2%
COC(=O)[C@@]12C[C@@H](CC(=O)NCc3cccc(C(F)(F)F)c3)C(=O)N(Cc3ccc4c(c3)OCO4)C1=CCC(C)(C)C2	.	.	.	.	.	-20%
COc1ccccc1NC(=O)c1cc(S(=O)(=O)N2CCCC2)cn1C	9	?	-1	-25%	10%	2%
CSc1cccc(NC(=O)/C=C/c2ccccc2)c1	71*	10µM*	36*	119%	-14%	-4%
CCN=c1scc(-c2ccc3c(c2)NC(=O)CO3)n1N=C1CCCC1	-12	?	-1	?	-3%	7%
CN1C(=O)/C(=C/c2cccc(Cl)c2)Sc2ccc(C(=O)N3CCOCC3)cc21	-8	?	-1	?	-3%	-10%
COC(=O)Cc1c[nH]c2cccc(OCC(O)CN(Cc3ccc([N+](=O)[O-])cc3)C(C)(C)C)c12 (stereo unspecified)	23	3.3µM*	4	9.3µM*	-4%	?
COc1ccc(/C=C/C(=O)Nc2cccnc2Cl)cc1	60*	253%	42*	.	-3%	0%
SMILES	Shiga inhibitor	Pf growth 96h	Cycloheximide cs	Pf growth 48h	SARS PLpro yeast	AMA1 RON2 block
O=C(OCc1ccccc1)c1cn(-c2ccccc2)nc1-c1ccncc1	7	9.3µM*	5	?	-34%	-7%
CN(Cc1nccn1C)C(=O)c1cc(COc2cccc(C(F)(F)F)c2)on1	42*	9.3µM*	37*	-9%	-2%	-7%
C1CSC2(N1)C1CC3CC2CC(C1)C31NCCS1 (stereo unspecified)	-12	?	1	9%	-2%	0%
OC(c1ccccc1)c1ccccc1CN1CCCNC1=S (stereo unspecified)	.	.	.	.	.	9%
O=Nc1c2nc3ccccc3n(O)c-2c2ccccc12	115*	?	73*	82%	-38%	.
CCOC(=O)c1[nH]c(C)c(C(=O)OCc2ccc(C)cc2)c1C	-5	34%	-4	15%	1%	-11%
COc1cc(C(=O)NCc2ccc(-c3nc4ccccc4s3)cc2)cc(OC)c1OC	74*	6%	27*	53%	8%	-1%
CCOC(=O)C1=C(O)/C(=C/c2cn(CC(=O)N3CCCC3)c3ccccc23)SC1=Nc1ccccc1	-2	3.3µM*	1	4.7µM*	4%	-3%
CN(C)Cc1c(OC(=O)c2ccc(N)cc2)ccc2ccccc12	.	.	.	.	.	-9%
Cn1nc(C(F)(F)F)c(C(=O)Nc2ccc(F)cc2F)c1Sc1ccc(Cl)cc1	-3	12µM*	0	?	1%	0%
COc1cc(CN2CCN(C3CCC3)CC2CCO)cc(OC)c1 (stereo unspecified)	.	-14%	-2	7%	5%	7%
Cn1cc(CN2CCCC(CO)(Cc3ccccc3)C2)c2ccccc21 (stereo unspecified)	-17	-17%	-2	12µM*	0%	-6%
Cc1ccc(C(=O)N2CCN(c3ncccn3)CC2)cc1S(=O)(=O)N1CCCCC1	-12	-1%	5	-29%	?	0%
C#CCSc1n[nH]c(-c2ccco2)n1	2	25%	3	83%	-2%	1%
COc1ccc(-c2cc(C(=O)Nc3ccc(Br)cc3)no2)cc1	-4	?	1	-6%	0%	0%
CN(C)C1=NCCN1CCc1ccc(F)cc1	.	61%	.	7%	-8%	0%
Cc1ccccc1C(=O)c1ccccc1C(=O)c1ccccc1	.	.	.	.	.	1%
COc1ccc(N2CCN(CC(=O)N3CCC(C)CC3)CC2)cc1	-14	-10%	-8	4%	3%	6%
O=C(NC(=S)NCCC1=CCCCC1)c1cncc(Br)c1	+	14%	18*	8%	13µM*	44%
Cc1ccc(S(=O)(=O)NCCCCCC(=O)Nc2c(C)n(C)n(-c3ccccc3)c2=O)cc1	16	4%	-1	1%	-3%	10%
Cc1ccc(C(NC(=O)CN2C(=O)NC3(CCCC3)C2=O)c2ccccc2)cc1 (stereo unspecified)	.	?	.	?	-4%	-3%
CCCn1nc(C(=O)NNC(=O)c2cccc(C)c2)c2ccccc2c1=O	.	.	.	.	-11%	88%
